# Results published in paper PMC11006913.
# Substitutions are numbered along the chain they refer to.
# Legend:
# Assay in all cases: PBM; 200 nM protein, PBS
# Conditions in all cases: dsDNA, one strand shown
# NKX2-4 [1] = biological target: T1, NKX2-4 (Homo sapiens, UniProt Q9H2Z4 175-261, P217L)
# T1 sequence: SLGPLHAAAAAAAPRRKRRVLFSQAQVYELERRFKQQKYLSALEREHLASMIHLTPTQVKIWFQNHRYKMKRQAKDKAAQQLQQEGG
# NKX2-4 [2] = biological target: T2, NKX2-4 (Homo sapiens, UniProt Q9H2Z4 175-261, T231S)
# T2 sequence: T1 sequence with L43P, T57S
# ALX4 [3] = biological target: ALX4 (Homo sapiens, UniProt Q9H161 200-286)
# ALX4 (Homo sapiens, UniProt Q9H161 200-286), sequence (Q9H161 200-286): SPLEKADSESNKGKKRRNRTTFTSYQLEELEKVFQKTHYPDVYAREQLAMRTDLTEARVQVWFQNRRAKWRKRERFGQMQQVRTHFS
# NKX2-4 [4] = biological target: T3, NKX2-4 (Homo sapiens, UniProt Q9H2Z4 175-261)
# T3 sequence: T1 sequence with L43P
# ALX4 [5] = biological target: ALX4 (Homo sapiens, UniProt Q9H161 200-286, Q225E)
# ALX4 (Homo sapiens, UniProt Q9H161 200-286, Q225E), sequence (Q9H161 200-286 Q225E): as the sequence (Q9H161 200-286) above, with Q26E counted along it
# NKX2-4 [6] = biological target: T4, NKX2-4 (Homo sapiens, UniProt Q9H2Z4 175-261, R246Q)
# T4 sequence: T1 sequence with L43P, R72Q
# MSX2 [7] = biological target: MSX2 (Homo sapiens, UniProt P35548 130-214, R199I)
# MSX2 (Homo sapiens, UniProt P35548 130-214, R199I), sequence (P35548 130-214 R199I): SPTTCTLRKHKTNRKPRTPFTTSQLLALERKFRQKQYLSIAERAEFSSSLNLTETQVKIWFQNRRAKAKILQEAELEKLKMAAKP
# ALX1 [8] = biological target: ALX1 (Homo sapiens, UniProt Q15699 118-204, L144V)
# ALX1 (Homo sapiens, UniProt Q15699 118-204, L144V), sequence (Q15699 118-204 L144V): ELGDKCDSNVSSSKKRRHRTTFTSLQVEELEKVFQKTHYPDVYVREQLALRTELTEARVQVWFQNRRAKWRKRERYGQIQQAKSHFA
# ALX1 [9] = biological target: ALX1 (Homo sapiens, UniProt Q15699 118-204, L144R)
# ALX1 (Homo sapiens, UniProt Q15699 118-204, L144R), sequence (Q15699 118-204 L144R): as the sequence (Q15699 118-204 L144V) above, with V27R counted along it
# MSX2 [10] = biological target: MSX2 (Homo sapiens, UniProt P35548 130-214)
# MSX2 (Homo sapiens, UniProt P35548 130-214), sequence (P35548 130-214): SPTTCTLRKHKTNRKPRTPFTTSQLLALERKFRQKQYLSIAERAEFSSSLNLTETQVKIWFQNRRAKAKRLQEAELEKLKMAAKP
# MSX2 [11] = biological target: MSX2 (Homo sapiens, UniProt P35548 130-214, F161Y)
# MSX2 (Homo sapiens, UniProt P35548 130-214, F161Y), sequence (P35548 130-214 F161Y): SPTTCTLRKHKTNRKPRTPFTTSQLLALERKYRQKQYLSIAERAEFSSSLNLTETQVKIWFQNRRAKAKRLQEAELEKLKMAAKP
# ALX1 [12] = biological target: ALX1 (Homo sapiens, UniProt Q15699 118-204)
# ALX1 (Homo sapiens, UniProt Q15699 118-204), sequence (Q15699 118-204): as the sequence (Q15699 118-204 L144V) above, with V27L counted along it
# HOXB6 [13] = biological target: HOXB6 (Homo sapiens, UniProt P17509 132-218, K202E)
# HOXB6 (Homo sapiens, UniProt P17509 132-218, K202E), sequence (P17509 132-218 K202E): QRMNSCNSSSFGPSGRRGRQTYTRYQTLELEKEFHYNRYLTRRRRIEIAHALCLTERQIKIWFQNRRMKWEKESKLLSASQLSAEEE
# HOXB6 [14] = biological target: HOXB6 (Homo sapiens, UniProt P17509 132-218)
# HOXB6 (Homo sapiens, UniProt P17509 132-218), sequence (P17509 132-218): as the sequence (P17509 132-218 K202E) above, with E71K counted along it
# NKX2-6 [15] = biological target: T5, NKX2-6 (Homo sapiens, UniProt A6NCS4 118-204, R150C)
# T5 sequence: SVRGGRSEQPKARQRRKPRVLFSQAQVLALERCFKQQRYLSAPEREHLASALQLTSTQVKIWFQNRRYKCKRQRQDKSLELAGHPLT
# NKX2-6 [16] = biological target: T6, NKX2-6 (Homo sapiens, UniProt A6NCS4 118-204)
# T6 sequence: T5 sequence with C33R
# NKX2-6 [17] = biological target: T7, NKX2-6 (Homo sapiens, UniProt A6NCS4 118-204, F151L)
# T7 sequence: T5 sequence with C33R, F34L
sequence,measurement,setting,value
AGATGCCG,binding signal,NKX2-4 [1],"9.76 upbm affinity estimate (log intensity, higher = more binding, comparable within an allelic series)"
same,binding signal,NKX2-4 [2],"9.8 upbm affinity estimate (log intensity, higher = more binding, comparable within an allelic series)"
same,binding signal,ALX4 [3],"8.1 upbm affinity estimate (log intensity, higher = more binding, comparable within an allelic series)"
same,binding signal,NKX2-4 [4],"9.82 upbm affinity estimate (log intensity, higher = more binding, comparable within an allelic series)"
same,binding signal,ALX4 [5],"8.32 upbm affinity estimate (log intensity, higher = more binding, comparable within an allelic series)"
same,binding signal,NKX2-4 [6],"9.91 upbm affinity estimate (log intensity, higher = more binding, comparable within an allelic series)"
ACCCCTGG,binding signal,NKX2-4 [1],"9.8 upbm affinity estimate (log intensity, higher = more binding, comparable within an allelic series)"
same,binding signal,NKX2-4 [2],"9.68 upbm affinity estimate (log intensity, higher = more binding, comparable within an allelic series)"
same,binding signal,NKX2-4 [4],"9.75 upbm affinity estimate (log intensity, higher = more binding, comparable within an allelic series)"
same,binding signal,MSX2 [7],"9.54 upbm affinity estimate (log intensity, higher = more binding, comparable within an allelic series)"
same,binding signal,ALX1 [8],"6.31 upbm affinity estimate (log intensity, higher = more binding, comparable within an allelic series)"
same,binding signal,ALX1 [9],"6.38 upbm affinity estimate (log intensity, higher = more binding, comparable within an allelic series)"
same,binding signal,MSX2 [10],"9.55 upbm affinity estimate (log intensity, higher = more binding, comparable within an allelic series)"
same,binding signal,NKX2-4 [6],"9.71 upbm affinity estimate (log intensity, higher = more binding, comparable within an allelic series)"
same,binding signal,MSX2 [11],"9.58 upbm affinity estimate (log intensity, higher = more binding, comparable within an allelic series)"
same,binding signal,ALX1 [12],"6.28 upbm affinity estimate (log intensity, higher = more binding, comparable within an allelic series)"
CCAGGCTC,binding signal,NKX2-4 [1],"9.76 upbm affinity estimate (log intensity, higher = more binding, comparable within an allelic series)"
same,binding signal,NKX2-4 [2],"9.75 upbm affinity estimate (log intensity, higher = more binding, comparable within an allelic series)"
same,binding signal,NKX2-4 [4],"9.7 upbm affinity estimate (log intensity, higher = more binding, comparable within an allelic series)"
same,binding signal,HOXB6 [13],"9.08 upbm affinity estimate (log intensity, higher = more binding, comparable within an allelic series)"
same,binding signal,NKX2-4 [6],"9.86 upbm affinity estimate (log intensity, higher = more binding, comparable within an allelic series)"
same,binding signal,HOXB6 [14],"9.18 upbm affinity estimate (log intensity, higher = more binding, comparable within an allelic series)"
AGAGGGCT,binding signal,NKX2-4 [1],"11.7 upbm affinity estimate (log intensity, higher = more binding, comparable within an allelic series)"
same,binding signal,NKX2-4 [2],"11.9 upbm affinity estimate (log intensity, higher = more binding, comparable within an allelic series)"
same,binding signal,NKX2-4 [4],"11.7 upbm affinity estimate (log intensity, higher = more binding, comparable within an allelic series)"
CACGCCGC,binding signal,NKX2-4 [1],"9.39 upbm affinity estimate (log intensity, higher = more binding, comparable within an allelic series)"
same,binding signal,NKX2-4 [2],"9.34 upbm affinity estimate (log intensity, higher = more binding, comparable within an allelic series)"
same,binding signal,NKX2-4 [4],"9.42 upbm affinity estimate (log intensity, higher = more binding, comparable within an allelic series)"
same,binding signal,NKX2-6 [15],"9.39 upbm affinity estimate (log intensity, higher = more binding, comparable within an allelic series)"
same,binding signal,NKX2-6 [16],"9.52 upbm affinity estimate (log intensity, higher = more binding, comparable within an allelic series)"
same,binding signal,NKX2-4 [6],"9.48 upbm affinity estimate (log intensity, higher = more binding, comparable within an allelic series)"
same,binding signal,NKX2-6 [17],"9.29 upbm affinity estimate (log intensity, higher = more binding, comparable within an allelic series)"
CCGCTAGG,binding signal,NKX2-4 [1],"9.61 upbm affinity estimate (log intensity, higher = more binding, comparable within an allelic series)"
same,binding signal,NKX2-4 [2],"9.55 upbm affinity estimate (log intensity, higher = more binding, comparable within an allelic series)"
same,binding signal,NKX2-4 [4],"9.61 upbm affinity estimate (log intensity, higher = more binding, comparable within an allelic series)"
same,binding signal,NKX2-4 [6],"9.6 upbm affinity estimate (log intensity, higher = more binding, comparable within an allelic series)"
